Laboratory results reported in the supplement of paper PMC6953052.
Several values for one entry are separate records, joined by “and”; a condition that tells them apart may be missing. Equal values may be shown once. ± gives the standard deviation of the averaged measurements. Whole data set: some 1,700 compounds, median “fraction of GFP-LC3-positive cells (≥5 vesicles/cell)” near 0.058, cut for the highest 2% near 0.59. This is one part of a sample in which the highest values are shown more often than they occur.

test system: CbCln3 +/+ GFP-LC3 cerebellar neuronal cells; experiment: fraction of GFP-LC3-positive cells (≥5 vesicles/cell); higher = more autophagosome accumulation
How it was run: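 Values are the duplicate-averaged fraction of cells passing a GFP-LC3 vesicle cutoff, counted per cell in CellProfiler with out-of-focus images excluded. That cutoff is 5 or more vesicles. Wild-type or mutant CbCln3 cerebellar cells stably expressing GFP-LC3 (2 × 10^3/well, 384-well) were given ~50 nL compound in DMSO by pin transfer for 24 h at 33 °C, then fixed in 3.2% PFA and imaged at 10×, three fields per well.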

Compound	fraction of GFP-LC3-positive cells
COc1ccc2cc1Oc1ccc(cc1)C[C@H]1c3cc(c(OC)cc3CCN1C)Oc1c(OC)c(OC)cc3c1[C@H](C2)N(C)CC3 [Tetrandrine]	0.0783
C=C(C)[C@@H]1CC[C@]2(C(=O)O)CC[C@]3(C)[C@H](CC[C@@H]4[C@@]5(C)CC[C@H](O)C(C)(C)[C@@H]5CC[C@]43C)[C@@H]12 [Betulinic acid]	0.0563
Cc1ccsc1/C=C/C1=NCCCN1C.O=C(O)C(O)C(O)C(=O)O [Morantel tartrate]	0.0668
CCN(CC)C(=S)SSC(=S)N(CC)CC [Disulfiram]	0.687
O=C(O)CCC(=O)c1ccc(-c2ccccc2)cc1 [Fenbufen]	0.0751
CC[C@]1(O)C[C@@H]2CN(CCc3c([nH]c4ccccc34)[C@@](C(=O)OC)(c3cc4c(cc3OC)N(C)[C@H]3[C@@](O)(C(=O)OC)[C@H](OC(C)=O)[C@]5(CC)C=CCN6CC[C@]43[C@@H]65)C2)C1.O=S(=O)(O)O [vinblastine]	0.691
CCCCCCCC/C=C\CCCCCCCC(=O)OC[C@@H](O)COP(=O)(O)O	0.039
CCCCCCCC/C=C\CCCCCCCC(=O)OC[C@@H](O)COP(=O)(O)O [Lysophosphatidic acid]	0.0399
COc1cc2nc(N3CCN(C(=O)C4CCCO4)CC3)nc(N)c2cc1OC.Cl (stereo not drawn) [Terazosin hydrochloride]	0.0471
COc1cc2nc(N3CCN(C(=O)c4ccco4)CC3)nc(N)c2cc1OC [prazocin]	0.899
COc1cc2nc(N3CCN(C(=O)c4ccco4)CC3)nc(N)c2cc1OC.Cl [Prazosin hydrochloride]	0.156
C[C@]12CC[C@@H]3c4ccc(O)cc4CC[C@H]3[C@@H]1CCC2=O [Estrone]	0.0194
CC(C)=CC[C@@H](O)C1=CC(=O)c2c(O)ccc(O)c2C1=O [Shikonin]	0.7
CC/C=C\C/C=C\C/C=C\C/C=C\C/C=C\CCCC(=O)O	0.047
CC/C=C\C/C=C\C/C=C\C/C=C\C/C=C\CCCC(=O)O [Eicosapentaenoic acid (20:5 n-3)]	0.0669
Clc1ccc(C(Cn2ccnc2)OCc2csc3c(Cl)cccc23)c(Cl)c1.O=[N+]([O-])O (stereo not drawn) [Sertaconazole nitrate]	0.0474
O=C(O)c1cc(N(Cc2ccccc2O)Cc2cc(O)ccc2O)ccc1O [Lavendustin A]	0.0834
O=C(O)c1cc(N(Cc2ccccc2O)Cc2cc(O)ccc2O)ccc1O	0.0412
CCCCNc1c(C(=O)OCC)c(C)nc2c1cnn2CC.Cl [Tracazolate hydrochloride]	0.0505
Cc1c(OCC(F)(F)F)ccnc1CS(=O)c1nc2ccccc2[nH]1 (stereo not drawn) [Lansoprazole]	0.0343
COC1=CC(=O)C[C@@H](C)[C@]12Oc1c(Cl)c(OC)cc(OC)c1C2=O [Griseofulvin]	0.172
Cc1ncc(C[n+]2csc(CCO)c2C)c(N)n1.Cl.[Cl-] [Thiamine hydrochloride]	0.0725
CC[C@H](C)C(=O)O[C@H]1C[C@@H](C)C=C2C=C[C@H](C)[C@H](CC[C@@H]3C[C@@H](O)CC(=O)O3)[C@H]21 [Mevinolin (lovastatin)]	0.203

Compound	fraction of GFP-LC3-positive cells
CC(C)(Oc1ccc(C2CC2(Cl)Cl)cc1)C(=O)O (stereo not drawn) [Ciprofibrate]	0.0359
CCN(CC)C(=O)N1CCN(C)CC1.O=C(O)CC(O)(CC(=O)O)C(=O)O [Diethylcarbamazine citrate]	0.0418
CC(=O)O[C@H]1C(=O)[C@@]2(C)C([C@H](OC(=O)c3ccccc3)[C@]3(O)C[C@H](OC(=O)[C@H](O)[C@@H](NC(=O)c4ccccc4)c4ccccc4)C(C)=C1C3(C)C)[C@]1(OC(C)=O)CO[C@@H]1C[C@@H]2O (stereo partly drawn) [taxol =paclitaxel]	0.536
CC(=O)O[C@H]1C(=O)[C@@]2(C)[C@H]([C@H](OC(=O)c3ccccc3)[C@]3(O)C[C@H](OC(=O)[C@H](O)[C@@H](NC(=O)c4ccccc4)c4ccccc4)C(C)=C1C3(C)C)[C@]1(OC(C)=O)CO[C@@H]1C[C@@H]2O [Paclitaxel]	0.642
CS(=O)c1ccc(-c2nc(-c3ccc(F)cc3)c(-c3ccncc3)[nH]2)cc1 (stereo not drawn)	0.023
Cc1cnc(C(=O)NCCc2ccc(S(=O)(=O)NC(=O)NC3CCCCC3)cc2)cn1 [Glipizide]	0.057
CCOC(=O)n1ccn(C)c1=S [Carbimazole]	0.0518
N=C(N)NCC1COC2(CCCCC2)O1.N=C(N)NCC1COC2(CCCCC2)O1.O=S(=O)(O)O (stereo not drawn) [Guanadrel sulfate]	0.041
CC/C=C/C/C=C/C/C=C/CCCCCCCCCC(=O)O [Eicosatrienoic acid (20:3 N-3)]	0.0456
CCCCC/C=C/C/C=C/CCCCCCCCCCCC(=O)O [13(Z),16(Z)-Docosadienoic acid]	0.0709
CC(=O)OCC(=O)[C@@]1(OC(C)=O)[C@@H](C)C[C@H]2[C@@H]3C[C@H](F)C4=CC(=O)C=C[C@]4(C)[C@@]3(F)[C@@H](O)C[C@@]21C [Diflorasone Diacetate]	0.085
O=C1Cc2c([nH]c3ccc(Br)cc23)-c2ccccc2N1	0.0413
CCCNC(=O)[C@H]1O[C@@H]1C(=O)N[C@H](C(=O)N1CCC[C@H]1C(=O)OC)C(C)CC (stereo partly drawn)	0.399 and 0.352
CNCCC(Oc1ccccc1OC)c1ccccc1.Cl (stereo not drawn) [Nisoxetine hydrochloride]	0.0525
C[C@@H](O)[C@H]1C(=O)N2C(C(=O)O)=C(S[C@@H]3CN[C@H](C(=O)N(C)C)C3)[C@H](C)[C@H]12 [Meropenem]	0.0612
Nc1ccc(C(=O)NCC(=O)O)cc1 [Aminohippuric acid]	0.0809
COc1ccc(Cl)cc1C(=O)NCCc1ccc(S(=O)(=O)NC(=O)NC2CCCCC2)cc1	0.0797
CC(C)Cc1ccc([C@H](C)C(=O)O)cc1 [S-(+)-ibuprofen]	0.0447
O=[N+]([O-])c1cccc2c(Br)n[nH]c12 [Bromo-7-nitroindazole [3-Bromo-7-nitroindazole]]	0.0548
C1COC(NC(C2CC2)C2CC2)=N1.C1COC(NC(C2CC2)C2CC2)=N1.O=C(O)/C=C/C(=O)O [Rilmenidine hemifumarate]	0.0609
COc1ccc2c(c1)c(CC(=O)N1CCOCC1)c(C)n2C(=O)c1ccc(Cl)cc1	0.0513 ± 0.01
CCCCCCCCCCCCCCCCC(=O)O [Heptadecanoic acid]	0.0793
C[N+](C)(C)CCOC(N)=O.[Cl-] [Carbachol]	0.0698

Compound	fraction of GFP-LC3-positive cells
CN(C)CCCn1cc(C2=C(c3c[nH]c4ccccc34)C(=O)NC2=O)c2ccccc21	0.0883 and 0.0921
Cn1cc(C2=C(c3cn(CCCSC(=N)N)c4ccccc34)C(=O)NC2=O)c2ccccc21	0.845 ± 0.071
COc1ccc(CCN(C)CCCC(C#N)(c2ccc(OC)c(OC)c2)C(C)C)cc1OC.Cl (stereo not drawn) [Verapamyl hydrochloride]	0.0534
COC(=O)[C@H]1[C@H]2C[C@H]3c4[nH]c5ccccc5c4CCN3C[C@@H]2CC[C@@H]1O.Cl [Corynanthine hydrochloride]	0.0351
Nc1nc(S)c2ncn([C@@H]3O[C@H](CO)[C@@H](O)[C@H]3O)c2n1 [Thioguanosine]	0.131
NC(=O)c1ncn([C@@H]2O[C@H](CO)[C@@H](O)[C@H]2O)n1 [Ribavirin]	0.033
Nc1ncn(C2O[C@H](CO)[C@@H](O)[C@H]2O)c(=O)n1 (stereo partly drawn) [Azacytidine-5]	0.745
C[C@]12CCC(=O)C=C1CC[C@@H]1[C@@H]2[C@@H](O)C[C@@]2(C)[C@H]1CC[C@]2(O)C(=O)CO [Hydrocortisone base]	0.049
C[C@@H](N)[C@H]1CC[C@H](C(=O)Nc2ccncc2)CC1	0.074
CNCCC=C1c2ccccc2CCc2ccccc21.Cl [Nortriptyline hydrochloride]	0.0533
Cc1nccn1CC1CCc2c(c3ccccc3n2C)C1=O.Cl (stereo not drawn) [Ondansetron Hydrochloride]	0.03
CCCCCCCCCCCCCCCCCCCCCCC(=O)O [Tricosanoic acid]	0.0481
Cc1cc(CC(=O)[O-])n(C)c1C(=O)c1ccc(Cl)cc1.[Na+] [Zomepirac sodium salt]	0.0585
CC(COc1ccccc1)N(CCCl)Cc1ccccc1.Cl (stereo not drawn) [Phenoxybenzamine hydrochloride]	0.139
Cc1cc(C(C)(C)C)cc(C)c1CC1=NCCN1.Cl [Xylometazoline hydrochloride]	0.0933
Cc1ccc(Cl)c(Nc2ccccc2C(=O)[O-])c1Cl.O.[Na+] [Meclofenamic acid sodium salt monohydrate]	0.0498
CCCC[C@@H](C)/C=C(C)/C=C(\C)C(=O)NC1=C[C@@](O)(/C=C/C=C/C=C/C(=O)NC2=C(O)CCC2=O)[C@@H]2O[C@@H]2C1=O [manumycin A]	0.695
COc1ccccc1OCC(O)COC(N)=O (stereo not drawn) [Methocarbamol]	0.0551
COc1cc(C(=O)OCCCN2CCCN(CCCOC(=O)c3cc(OC)c(OC)c(OC)c3)CC2)cc(OC)c1OC.Cl.Cl [Dilazep dihydrochloride]	0.0467
COC(=O)[C@H]1[C@H]2C[C@@H]3c4[nH]c5cc(OC)ccc5c4CCN3C[C@H]2C[C@@H](OC(=O)/C=C/c2cc(OC)c(OC)c(OC)c2)[C@@H]1OC [Rescinnamin]	0.134
COc1cc(/C=C/C(=O)N2CCC=CC2=O)cc(OC)c1OC [Piperlongumine]	0.781
COc1ccc2c(c1OC)C(=O)O[C@@H]2[C@H]1c2c(cc3c(c2OC)OCO3)CCN1C [Noscapine]	0.0895
